# Assays:
# Test in all cases: DAPPL (digital affinity profiling via proximity ligation, sequencing); 10 mM Tris-HCl pH 7.5, 50 mM NaCl, 1 mM DTT, 4% glycerol, room temperature, 30 min; GST-TFs on glutathione beads, 16-mer random dsDNA library, 0.1% formaldehyde crosslink after washing; high values mean tight binding
# FLI1 = target: T1, FLI1 (Homo sapiens, UniProt Q01543 1-452); conditions: protein: recombinant; tags: N-terminal GST; dsDNA, one strand shown
# T1 sequence: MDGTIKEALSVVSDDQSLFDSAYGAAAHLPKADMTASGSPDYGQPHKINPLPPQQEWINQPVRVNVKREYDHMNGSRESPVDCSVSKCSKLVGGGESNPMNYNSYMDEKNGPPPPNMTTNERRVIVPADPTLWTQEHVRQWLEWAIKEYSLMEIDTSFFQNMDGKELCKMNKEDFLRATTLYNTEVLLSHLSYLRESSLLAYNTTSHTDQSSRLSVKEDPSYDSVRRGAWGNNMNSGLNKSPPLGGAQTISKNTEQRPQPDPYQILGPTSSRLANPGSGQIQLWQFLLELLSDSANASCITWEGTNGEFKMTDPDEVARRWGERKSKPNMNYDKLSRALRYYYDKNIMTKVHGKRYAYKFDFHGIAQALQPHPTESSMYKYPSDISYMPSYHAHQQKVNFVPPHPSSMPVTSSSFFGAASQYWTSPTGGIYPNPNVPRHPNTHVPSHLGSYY
# How it was run: (§1)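 Binding signal is defined as a hexamer's read frequency for one factor over its frequency for the tag-only sample. To obtain reads, GST-fused human transcription factors were expressed in yeast, captured on glutathione beads, barcoded with DNA and pooled with that sample. Pools met 200 nmole of a 16-mer random double-stranded DNA library in Tris/NaCl/DTT/glycerol buffer for 30 min at room temperature before washing, 0.1% formaldehyde crosslinking, proximity ligation (BsaI/T4 ligase, 1 h, 37 °C), PCR and Illumina NextSeq500 sequencing.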
# ELK1 = target: T2, ELK1 (Homo sapiens, UniProt P19419 1-428); conditions: protein: recombinant; tags: N-terminal GST; dsDNA, one strand shown
# T2 sequence: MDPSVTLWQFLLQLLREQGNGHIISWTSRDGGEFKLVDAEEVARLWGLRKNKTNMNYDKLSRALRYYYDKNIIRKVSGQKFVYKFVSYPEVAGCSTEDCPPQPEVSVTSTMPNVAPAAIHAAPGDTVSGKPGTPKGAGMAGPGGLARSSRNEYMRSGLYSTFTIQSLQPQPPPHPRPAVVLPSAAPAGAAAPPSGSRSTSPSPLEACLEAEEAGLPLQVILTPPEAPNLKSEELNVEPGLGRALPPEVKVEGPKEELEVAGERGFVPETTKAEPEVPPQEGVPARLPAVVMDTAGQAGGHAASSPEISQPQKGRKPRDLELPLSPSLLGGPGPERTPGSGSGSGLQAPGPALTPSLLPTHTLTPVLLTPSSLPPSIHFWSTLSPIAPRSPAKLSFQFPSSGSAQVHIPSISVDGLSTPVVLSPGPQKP
# How it was run: as §1
# GABPA = target: T3, GABPA (Homo sapiens, UniProt Q06546 1-454); conditions: protein: recombinant; tags: N-terminal GST; dsDNA, one strand shown
# T3 sequence: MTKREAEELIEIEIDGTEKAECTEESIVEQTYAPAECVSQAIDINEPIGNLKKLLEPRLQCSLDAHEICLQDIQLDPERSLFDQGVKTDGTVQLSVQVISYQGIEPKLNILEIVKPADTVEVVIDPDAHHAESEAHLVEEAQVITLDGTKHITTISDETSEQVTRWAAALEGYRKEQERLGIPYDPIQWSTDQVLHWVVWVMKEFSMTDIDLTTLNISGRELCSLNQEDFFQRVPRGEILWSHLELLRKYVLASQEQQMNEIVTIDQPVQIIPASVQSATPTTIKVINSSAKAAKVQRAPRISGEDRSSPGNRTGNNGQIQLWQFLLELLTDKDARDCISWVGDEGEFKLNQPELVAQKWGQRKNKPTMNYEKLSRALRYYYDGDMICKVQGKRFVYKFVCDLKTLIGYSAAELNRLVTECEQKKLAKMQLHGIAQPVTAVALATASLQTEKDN
# How it was run: as §1
# ERG = target: T4, ERG (Homo sapiens, UniProt P11308 1-479); conditions: protein: recombinant; tags: N-terminal GST; dsDNA, one strand shown
# T4 sequence: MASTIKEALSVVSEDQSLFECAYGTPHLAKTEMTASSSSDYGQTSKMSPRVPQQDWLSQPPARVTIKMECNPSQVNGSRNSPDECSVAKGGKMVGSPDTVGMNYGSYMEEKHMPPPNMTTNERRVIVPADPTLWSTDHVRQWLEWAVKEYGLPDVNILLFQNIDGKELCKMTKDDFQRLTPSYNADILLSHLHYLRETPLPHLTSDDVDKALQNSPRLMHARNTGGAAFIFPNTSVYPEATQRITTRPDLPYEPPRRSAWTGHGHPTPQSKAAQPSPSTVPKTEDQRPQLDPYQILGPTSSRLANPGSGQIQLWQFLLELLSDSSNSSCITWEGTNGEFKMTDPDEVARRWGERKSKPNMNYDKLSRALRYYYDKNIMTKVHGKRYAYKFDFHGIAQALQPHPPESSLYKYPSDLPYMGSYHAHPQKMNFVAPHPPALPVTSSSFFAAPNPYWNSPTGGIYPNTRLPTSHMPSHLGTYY
# How it was run: as §1
# ELF1 = ELF1 (Homo sapiens, UniProt P32519 1-619); conditions: protein: recombinant; tags: N-terminal GST; dsDNA, one strand shown
# Chain of ELF1 (P32519 whole entry): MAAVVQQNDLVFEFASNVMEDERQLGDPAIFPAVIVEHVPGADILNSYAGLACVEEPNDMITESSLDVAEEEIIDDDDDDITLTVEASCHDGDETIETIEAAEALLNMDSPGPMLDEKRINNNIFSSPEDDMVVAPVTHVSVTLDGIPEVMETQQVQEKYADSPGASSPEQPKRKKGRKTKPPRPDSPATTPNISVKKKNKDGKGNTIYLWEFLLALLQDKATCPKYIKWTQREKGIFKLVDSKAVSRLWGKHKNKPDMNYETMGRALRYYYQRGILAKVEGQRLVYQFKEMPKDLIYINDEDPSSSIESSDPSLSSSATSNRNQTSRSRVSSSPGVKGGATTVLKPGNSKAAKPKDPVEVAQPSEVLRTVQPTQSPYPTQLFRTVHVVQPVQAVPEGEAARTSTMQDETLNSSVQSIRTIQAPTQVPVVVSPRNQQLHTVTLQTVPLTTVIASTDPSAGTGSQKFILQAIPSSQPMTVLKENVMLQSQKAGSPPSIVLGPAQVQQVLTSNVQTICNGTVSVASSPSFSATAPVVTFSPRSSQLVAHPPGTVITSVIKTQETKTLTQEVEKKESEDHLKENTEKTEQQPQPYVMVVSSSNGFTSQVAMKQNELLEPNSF
# How it was run: as §1
# EHF = target: T5, EHF (Homo sapiens, UniProt Q9NZC4 1-300); conditions: protein: recombinant; tags: N-terminal GST; dsDNA, one strand shown
# T5 sequence: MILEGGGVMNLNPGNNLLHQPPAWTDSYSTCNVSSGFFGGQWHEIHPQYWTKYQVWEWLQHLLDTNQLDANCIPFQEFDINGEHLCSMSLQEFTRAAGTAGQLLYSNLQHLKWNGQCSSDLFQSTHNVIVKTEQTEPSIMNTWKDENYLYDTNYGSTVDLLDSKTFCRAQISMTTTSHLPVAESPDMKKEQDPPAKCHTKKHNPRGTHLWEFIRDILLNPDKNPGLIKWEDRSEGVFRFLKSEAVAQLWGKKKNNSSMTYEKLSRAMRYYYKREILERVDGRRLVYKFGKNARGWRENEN
# How it was run: as §1
# SPI1 = SPI1 (Homo sapiens, UniProt P17947 1-270); conditions: protein: recombinant; tags: N-terminal GST; dsDNA, one strand shown
# How it was run: as §1
# SPIB = SPIB (Homo sapiens, UniProt Q01892 1-262); conditions: protein: recombinant; tags: N-terminal GST; dsDNA, one strand shown
# Chain of SPIB (Q01892 whole entry): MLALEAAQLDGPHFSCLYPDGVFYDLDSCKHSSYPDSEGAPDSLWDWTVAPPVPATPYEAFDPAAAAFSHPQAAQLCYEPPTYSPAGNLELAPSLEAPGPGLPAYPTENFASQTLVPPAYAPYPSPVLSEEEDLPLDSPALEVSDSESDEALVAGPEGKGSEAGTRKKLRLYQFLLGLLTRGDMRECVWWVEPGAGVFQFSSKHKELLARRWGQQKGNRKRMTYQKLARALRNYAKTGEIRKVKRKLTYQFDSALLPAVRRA
# How it was run: as §1
# ELK3 = target: T6, ELK3 (Homo sapiens, UniProt P41970 1-407); conditions: protein: recombinant; tags: N-terminal GST; dsDNA, one strand shown
# T6 sequence: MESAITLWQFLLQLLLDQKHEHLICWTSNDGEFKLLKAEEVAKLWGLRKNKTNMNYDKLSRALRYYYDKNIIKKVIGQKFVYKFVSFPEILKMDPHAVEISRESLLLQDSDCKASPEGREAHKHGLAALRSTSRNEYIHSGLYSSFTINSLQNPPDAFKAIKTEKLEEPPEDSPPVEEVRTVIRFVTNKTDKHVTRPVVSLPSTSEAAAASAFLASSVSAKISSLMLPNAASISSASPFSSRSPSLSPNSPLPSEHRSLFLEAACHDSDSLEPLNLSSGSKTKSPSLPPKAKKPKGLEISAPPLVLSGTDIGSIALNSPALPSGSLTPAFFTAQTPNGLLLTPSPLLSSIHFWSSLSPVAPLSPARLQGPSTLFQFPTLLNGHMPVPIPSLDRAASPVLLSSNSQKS
# How it was run: as §1
# FEV = target: T7, FEV (Homo sapiens, UniProt Q99581 1-238); conditions: protein: recombinant; tags: N-terminal GST; dsDNA, one strand shown
# T7 sequence: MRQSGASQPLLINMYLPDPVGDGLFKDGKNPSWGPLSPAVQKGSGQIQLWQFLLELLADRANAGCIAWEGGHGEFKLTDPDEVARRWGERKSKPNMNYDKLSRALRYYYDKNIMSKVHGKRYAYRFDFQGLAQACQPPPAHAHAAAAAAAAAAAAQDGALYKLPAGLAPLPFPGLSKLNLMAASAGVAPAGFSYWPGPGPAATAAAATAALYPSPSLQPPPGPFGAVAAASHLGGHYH
# How it was run: as §1
# ETV5 = ETV5 (Homo sapiens, UniProt P41161 1-510); conditions: protein: recombinant; tags: N-terminal GST; dsDNA, one strand shown
# Chain of ETV5 (P41161 whole entry): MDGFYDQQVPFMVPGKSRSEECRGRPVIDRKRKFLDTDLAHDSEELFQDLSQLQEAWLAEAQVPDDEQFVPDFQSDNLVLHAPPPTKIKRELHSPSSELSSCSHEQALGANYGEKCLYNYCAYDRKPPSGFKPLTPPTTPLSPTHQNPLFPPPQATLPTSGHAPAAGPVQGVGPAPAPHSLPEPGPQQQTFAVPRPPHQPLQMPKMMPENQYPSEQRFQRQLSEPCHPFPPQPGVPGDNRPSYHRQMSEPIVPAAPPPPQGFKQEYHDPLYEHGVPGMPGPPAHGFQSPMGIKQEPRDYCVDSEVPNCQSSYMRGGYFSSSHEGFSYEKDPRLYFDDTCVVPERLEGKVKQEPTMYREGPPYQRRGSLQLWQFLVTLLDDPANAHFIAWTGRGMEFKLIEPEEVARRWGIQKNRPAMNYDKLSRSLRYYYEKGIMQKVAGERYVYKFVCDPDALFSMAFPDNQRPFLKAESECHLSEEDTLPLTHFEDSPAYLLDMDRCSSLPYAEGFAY
# How it was run: as §1
# HSF1 = HSF1 (Homo sapiens, UniProt Q00613 1-529); conditions: protein: recombinant; tags: N-terminal GST; chain copies: 3; dsDNA, one strand shown
# Chain of HSF1 (Q00613 whole entry): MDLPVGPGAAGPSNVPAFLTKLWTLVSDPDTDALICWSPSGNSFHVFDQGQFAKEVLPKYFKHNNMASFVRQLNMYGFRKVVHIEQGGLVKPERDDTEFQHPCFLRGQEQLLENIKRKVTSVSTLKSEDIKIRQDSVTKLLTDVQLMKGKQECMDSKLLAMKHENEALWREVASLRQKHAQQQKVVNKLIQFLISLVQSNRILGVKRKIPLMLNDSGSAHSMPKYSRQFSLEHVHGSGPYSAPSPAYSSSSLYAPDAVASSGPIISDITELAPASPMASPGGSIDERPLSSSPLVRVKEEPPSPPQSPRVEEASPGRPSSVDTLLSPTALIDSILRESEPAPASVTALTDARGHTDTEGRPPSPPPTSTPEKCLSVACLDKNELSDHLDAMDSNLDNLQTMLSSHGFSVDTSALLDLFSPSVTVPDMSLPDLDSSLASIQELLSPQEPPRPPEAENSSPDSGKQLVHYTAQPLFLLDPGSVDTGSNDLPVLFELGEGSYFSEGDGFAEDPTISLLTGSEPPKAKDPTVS
# How it was run: as §1
# SPIC = target: T8, SPIC (Homo sapiens, UniProt Q8N5J4 1-248); conditions: protein: recombinant; tags: N-terminal GST; dsDNA, one strand shown
# T8 sequence: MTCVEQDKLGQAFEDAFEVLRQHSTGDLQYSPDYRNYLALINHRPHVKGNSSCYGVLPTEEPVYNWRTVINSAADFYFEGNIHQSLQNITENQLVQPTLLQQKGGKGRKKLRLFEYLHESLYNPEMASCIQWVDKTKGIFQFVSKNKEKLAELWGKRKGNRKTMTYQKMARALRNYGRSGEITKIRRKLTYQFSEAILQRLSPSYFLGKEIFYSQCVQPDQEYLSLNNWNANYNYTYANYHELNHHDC
# How it was run: as §1
# ELF4 = ELF4 (Homo sapiens, UniProt Q99607 1-663); conditions: protein: recombinant; tags: N-terminal GST; dsDNA, one strand shown
# Chain of ELF4 (Q99607 whole entry): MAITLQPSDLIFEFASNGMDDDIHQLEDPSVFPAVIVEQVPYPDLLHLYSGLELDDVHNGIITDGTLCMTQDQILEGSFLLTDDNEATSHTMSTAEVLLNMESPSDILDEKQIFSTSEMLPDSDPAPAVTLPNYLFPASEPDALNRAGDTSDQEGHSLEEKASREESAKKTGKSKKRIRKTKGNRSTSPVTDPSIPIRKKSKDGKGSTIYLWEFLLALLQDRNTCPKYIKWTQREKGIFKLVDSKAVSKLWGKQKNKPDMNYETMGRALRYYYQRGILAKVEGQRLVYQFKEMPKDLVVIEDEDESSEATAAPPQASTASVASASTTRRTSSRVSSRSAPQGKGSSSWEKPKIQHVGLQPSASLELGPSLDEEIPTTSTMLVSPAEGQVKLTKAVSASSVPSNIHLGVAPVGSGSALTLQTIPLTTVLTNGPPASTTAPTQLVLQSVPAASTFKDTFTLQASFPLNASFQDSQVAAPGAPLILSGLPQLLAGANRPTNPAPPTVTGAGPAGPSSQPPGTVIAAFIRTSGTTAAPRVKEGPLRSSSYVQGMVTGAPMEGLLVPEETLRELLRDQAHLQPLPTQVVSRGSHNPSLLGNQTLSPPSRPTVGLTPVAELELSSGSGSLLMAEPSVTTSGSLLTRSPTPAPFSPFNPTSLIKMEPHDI
# How it was run: as §1
# ELK4 = target: T9, ELK4 (Homo sapiens, UniProt P28324-2 1-405); conditions: protein: recombinant; tags: N-terminal GST; dsDNA, one strand shown
# T9 sequence: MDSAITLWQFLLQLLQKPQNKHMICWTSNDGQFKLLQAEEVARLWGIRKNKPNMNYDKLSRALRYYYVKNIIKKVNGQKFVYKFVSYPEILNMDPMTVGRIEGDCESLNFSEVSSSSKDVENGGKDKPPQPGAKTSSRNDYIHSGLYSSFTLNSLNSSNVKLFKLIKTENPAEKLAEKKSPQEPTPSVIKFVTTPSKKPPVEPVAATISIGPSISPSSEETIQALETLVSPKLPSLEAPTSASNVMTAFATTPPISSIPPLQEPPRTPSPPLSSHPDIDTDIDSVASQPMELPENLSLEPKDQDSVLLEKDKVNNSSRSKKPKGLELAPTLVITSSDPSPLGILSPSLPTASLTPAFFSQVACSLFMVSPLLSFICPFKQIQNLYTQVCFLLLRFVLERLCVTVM
# How it was run: as §1
# ETV2 = target: T10, ETV2 (Homo sapiens, UniProt O00321 1-342); conditions: protein: recombinant; tags: N-terminal GST; dsDNA, one strand shown
# T10 sequence: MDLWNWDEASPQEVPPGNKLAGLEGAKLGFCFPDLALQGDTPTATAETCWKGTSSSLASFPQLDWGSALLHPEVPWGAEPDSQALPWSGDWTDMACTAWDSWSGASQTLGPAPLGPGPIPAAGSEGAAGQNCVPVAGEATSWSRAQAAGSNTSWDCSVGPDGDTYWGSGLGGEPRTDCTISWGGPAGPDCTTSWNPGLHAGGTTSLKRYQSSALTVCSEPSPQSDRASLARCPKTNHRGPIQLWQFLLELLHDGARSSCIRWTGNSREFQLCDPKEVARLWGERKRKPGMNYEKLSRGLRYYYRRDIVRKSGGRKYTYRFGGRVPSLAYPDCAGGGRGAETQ
# How it was run: as §1
# ELF3 = target: T11, ELF3 (Homo sapiens, UniProt P78545 1-371); conditions: protein: recombinant; tags: N-terminal GST; dsDNA, one strand shown
# T11 sequence: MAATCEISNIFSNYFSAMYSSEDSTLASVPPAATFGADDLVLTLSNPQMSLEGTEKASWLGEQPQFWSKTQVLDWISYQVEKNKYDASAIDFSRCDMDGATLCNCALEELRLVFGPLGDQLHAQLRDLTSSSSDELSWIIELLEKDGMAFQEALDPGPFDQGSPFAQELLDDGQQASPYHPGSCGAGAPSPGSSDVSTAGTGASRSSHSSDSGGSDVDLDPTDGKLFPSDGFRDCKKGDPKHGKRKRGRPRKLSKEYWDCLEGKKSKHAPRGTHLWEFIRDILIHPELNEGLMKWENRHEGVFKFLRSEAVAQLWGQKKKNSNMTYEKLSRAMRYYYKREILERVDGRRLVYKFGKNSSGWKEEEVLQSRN
# How it was run: as §1
# CRX = CRX (Homo sapiens, UniProt O43186 1-299); conditions: protein: recombinant; tags: N-terminal GST; dsDNA, one strand shown
# Chain of CRX (O43186 whole entry): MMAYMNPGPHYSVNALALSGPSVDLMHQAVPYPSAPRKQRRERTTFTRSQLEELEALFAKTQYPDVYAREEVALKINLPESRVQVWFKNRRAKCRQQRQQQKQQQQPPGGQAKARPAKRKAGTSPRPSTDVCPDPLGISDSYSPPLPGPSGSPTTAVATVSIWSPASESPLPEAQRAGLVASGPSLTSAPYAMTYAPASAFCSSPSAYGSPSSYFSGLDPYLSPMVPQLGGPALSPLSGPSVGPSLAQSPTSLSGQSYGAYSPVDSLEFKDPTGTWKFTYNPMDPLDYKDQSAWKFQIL
# How it was run: as §1
# ETV1 = ETV1 (Homo sapiens, UniProt P50549 1-477); conditions: protein: recombinant; tags: N-terminal GST; dsDNA, one strand shown
# Chain of ETV1 (P50549 whole entry): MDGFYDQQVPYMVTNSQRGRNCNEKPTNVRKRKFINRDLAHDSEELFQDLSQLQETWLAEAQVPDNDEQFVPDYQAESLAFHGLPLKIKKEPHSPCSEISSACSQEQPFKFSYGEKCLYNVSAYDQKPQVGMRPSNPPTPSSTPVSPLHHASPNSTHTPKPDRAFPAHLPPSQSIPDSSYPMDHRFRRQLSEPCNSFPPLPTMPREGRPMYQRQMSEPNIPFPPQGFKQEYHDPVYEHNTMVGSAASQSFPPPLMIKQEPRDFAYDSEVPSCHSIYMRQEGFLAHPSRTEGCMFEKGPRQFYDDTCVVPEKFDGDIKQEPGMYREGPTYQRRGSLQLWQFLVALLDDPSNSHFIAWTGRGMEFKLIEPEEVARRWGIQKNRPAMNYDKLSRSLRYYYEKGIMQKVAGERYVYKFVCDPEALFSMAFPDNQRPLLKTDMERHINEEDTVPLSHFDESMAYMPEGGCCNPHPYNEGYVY
# How it was run: as §1
sequence,measurement,setting,value
ATCTTA,binding signal,FLI1,"1.15 fold enrichment (6-mer frequency, TF over GST control)"
same,binding signal,ELK1,"1.07 fold enrichment (6-mer frequency, TF over GST control)"
same,binding signal,GABPA,"1.1 fold enrichment (6-mer frequency, TF over GST control)"
same,binding signal,ERG,"1.09 fold enrichment (6-mer frequency, TF over GST control)"
same,binding signal,ELF1,"1.15 fold enrichment (6-mer frequency, TF over GST control)"
same,binding signal,EHF,"1.04 fold enrichment (6-mer frequency, TF over GST control)"
same,binding signal,SPI1,"1.01 fold enrichment (6-mer frequency, TF over GST control)"
same,binding signal,SPIB,"1.03 fold enrichment (6-mer frequency, TF over GST control)"
same,binding signal,ELK3,"1.11 fold enrichment (6-mer frequency, TF over GST control)"
same,binding signal,FEV,"1.1 fold enrichment (6-mer frequency, TF over GST control)"
same,binding signal,ETV5,"1.1 fold enrichment (6-mer frequency, TF over GST control)"
same,binding signal,HSF1,"1.47 fold enrichment (6-mer frequency, TF over GST control)"
same,binding signal,SPIC,"1.05 fold enrichment (6-mer frequency, TF over GST control)"
same,binding signal,ELF4,"1.1 fold enrichment (6-mer frequency, TF over GST control)"
same,binding signal,ELK4,"1.18 fold enrichment (6-mer frequency, TF over GST control)"
same,binding signal,ETV2,"1.12 fold enrichment (6-mer frequency, TF over GST control)"
same,binding signal,ELF3,"1.12 fold enrichment (6-mer frequency, TF over GST control)"
same,binding signal,CRX,"2.11 fold enrichment (6-mer frequency, TF over GST control)"
same,binding signal,ETV1,"1.12 fold enrichment (6-mer frequency, TF over GST control)"

# — paper PMC7862700, “An all-to-all approach to the identification of sequence-specific readers for epigenetic DNA modifications on cytosine”
